Only some compounds are listed: those with a hit (about 0.39% of all), similar ones and a draw of the others.
CCT chaperon mod = cytosolic chaperonin activity modulation; hit rate 0.3% among 360,000; activity change, % (no concentration beside the values), hits read low; purified chaperonin ATPase assay, HTRF ADP detection, 30 min; in the data active = activity change below about -30%; note: % is set by controls: 0 for no effect and ±100 for the full control effect
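Enzyme 40 or 20 nM (batch-dependent) in Tris pH 7.4/KCl/MgCl2/DTT; cpd 76 uM single point; ATP 10 uM; 30 min 37 °C; Transcreener ADP HTRF detection, 30 min RT; ratio 665/615.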
MmCpn inh = inhibitors of Methanococcus maripaludis chaperonin TRiC (MmCpn); Potency, µM (doses to about 76.9 µM), for the others: at the highest dose activity, negative = inhibition, most hits filed as inhibitors; purified Mm-Cpn ATPase, ADP Transcreener TR-FRET; hit rate 0.031% among 330,000; active = well fitted inhibition curve with a large enough effect; inconclusive = small, poorly fitted or top-dose-only effect; note: potency is the fitted concentration of half-maximal effect; % is set by controls: 0 for no effect and ±100 for the full control effect; nearly all actives have a fitted effect of over 80% in size
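Purified archaeal Mm-CPN (25nM final) preincubated 10 min at 37degC with compound, then 10uM ATP for 30 min at 37degC; ADP measured by HTRF Transcreener TR-FRET; buffer 30 mM TRIS pH 7.4, 100mM KCl, 5mM MgCl2, 1mM DTT.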
Rango dissoc inh = prevents RanGTP from dissociating the Rango-importin beta complex; O95149+P62826; Biochemical FRET Rango-importin beta, RanGTP-induced dissociation; Potency, µM (highest dose often 46.1 µM), for the others: top-dose activity change, negative = inhibition; hit rate 0.071% among 340,000; AID 540253; note: potency is the fitted concentration of half-maximal effect; % of control where 0% means no effect; nearly all actives have a fitted effect of over 45% in size
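Rango (0.1 uM)–importin beta (0.25 uM) complex; RanGTP-RCC1 trigger; 45 min RT; CFP/YFP FRET read.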
Rango-impB inh = Rango-importin beta binding inhibition | Q14974 | Rango CFP/YFP FRET sensor + importin beta, 45 min | Potency, µM (titrated, usually from 92.2 µM), for the others: top-dose inhibition of complex formation | hit rate 0.031% among 340,000 | AID 540263;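 note: potency is the fitted concentration of half-maximal effect; 0% = DMSO wells and 100% = buffer wells lacking importin beta; nearly all actives have a fitted effect of over 15% in size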
Target sequence (Q14974 whole entry, looked up): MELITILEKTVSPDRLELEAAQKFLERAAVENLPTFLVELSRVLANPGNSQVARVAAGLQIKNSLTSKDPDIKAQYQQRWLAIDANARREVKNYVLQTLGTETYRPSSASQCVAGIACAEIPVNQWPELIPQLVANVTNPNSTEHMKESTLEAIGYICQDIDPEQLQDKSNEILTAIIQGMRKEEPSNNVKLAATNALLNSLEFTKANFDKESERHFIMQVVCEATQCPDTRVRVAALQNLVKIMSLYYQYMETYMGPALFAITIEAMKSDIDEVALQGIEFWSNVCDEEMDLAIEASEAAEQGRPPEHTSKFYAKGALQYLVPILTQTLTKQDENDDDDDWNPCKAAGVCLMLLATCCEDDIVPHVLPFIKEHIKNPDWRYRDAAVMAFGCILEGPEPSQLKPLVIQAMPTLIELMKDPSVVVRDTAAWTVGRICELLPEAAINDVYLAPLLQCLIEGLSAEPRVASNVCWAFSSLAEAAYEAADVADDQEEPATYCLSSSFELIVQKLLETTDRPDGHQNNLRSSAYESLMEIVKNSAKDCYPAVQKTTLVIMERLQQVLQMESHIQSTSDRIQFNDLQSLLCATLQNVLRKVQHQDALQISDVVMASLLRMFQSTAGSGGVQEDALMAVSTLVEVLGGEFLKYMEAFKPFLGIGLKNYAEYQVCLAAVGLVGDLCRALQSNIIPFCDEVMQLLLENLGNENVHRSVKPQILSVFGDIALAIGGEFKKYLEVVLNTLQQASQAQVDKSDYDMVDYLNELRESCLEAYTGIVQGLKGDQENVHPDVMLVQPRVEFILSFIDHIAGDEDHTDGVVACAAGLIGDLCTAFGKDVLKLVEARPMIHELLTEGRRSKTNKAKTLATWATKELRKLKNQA
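FRET biosensor (snurportin 1 IBB flanked by EYFP and cerulean), 50 nM, with compound 5 min, then 0.125 microM importin beta in PBS, 1 mM DTT, 0.02% Tween-20, 0.1% BSA. CFP/YFP ratio read after 45 min at room temperature; pre-read flags interference.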
Numbers without * were called inactive; ? = inconclusive; / = not tested or not shown; [ ] = another dose, or the depositor's remark. Unless noted, calls come from the whole dose curve.

SMILES	CCT chaperon mod	MmCpn inh	Rango dissoc inh	Rango-impB inh
CN1C(=O)/C(=C\c2ccccc2F)Sc2ccc(C(=O)NC3CCN(Cc4ccccc4)CC3)cc21	-3	3%	-2%	-4%
Cc1ccc2nc(Cl)c(C3CC(c4ccco4)=NN3C(=O)CCCC(=O)O)cc2c1 (stereo unspecified)	-109*	1%	-8%	-2%
C=CCSC(=C(C#N)C#N)c1cc2c([nH]1)CCCC2	1	-1%	16µM*	?
Cc1cc(C(=O)Nc2cccc3c2O[C@@H](CN(C)S(=O)(=O)c2ccccc2)[C@H](C)CN([C@@H](C)CO)C3=O)n(C)n1	-3	-1%	-8%	-4%
O=C(Nc1ccc(S(=O)(=O)Nc2nccs2)cc1)c1cnc(Cl)c(Cl)c1	1	-21%	10µM*[inhibitor]	?
C=C(C)C(=O)Nc1cccc(C2=NOC3(C2)C[C@@H](C(N)=O)N(C(=O)/C=C/CC)C3)c1 (stereo partly specified)	-1	2%	13%	-4%
Cc1cc(C(=O)CSc2cccc[n+]2[O-])c(C)n1-c1ccc(Br)cc1	/	0%	/	/
C[C@H](CO)N1C[C@H](C)[C@@H](CN(C)C(=O)Nc2ccc(C(F)(F)F)cc2)Oc2c(cccc2N(C)C)C1=O	-3	4µM*	18%	1%
Cc1ccccc1-c1cc2nc(OCC3CCCO3)n(C)c(=O)c2s1 (stereo unspecified)	0	/	/	/
COc1ccc(NC(=O)/C(N=Nc2ccc(Cl)c(S(=O)(=O)Nc3ccc(Cl)cc3)c2)=C(\C)O)cc1	-48*	-7%	1%	-1%
CN1CCN(/C=N/C2=C(C#N)C(c3ccccc3)C3=C(CC(C)(C)CC3=O)O2)CC1 (stereo unspecified)	-34*	0%	-14%	-3%
CCC(C)NC(=O)CSc1nc2cc3c(cc2c(=O)n1Cc1ccco1)OCO3 (stereo unspecified)	-2	3%	0%	0%
CCOC(=O)CSc1nc(C(C)C)nc2ccccc12	-43*	-5%	2%	5%
CCN(C[C@H]1N[C@@](C)(C(=O)OC)[C@H]2C(=O)N(Cc3ccccc3)C(=O)[C@@H]12)C(=O)c1ccc(C)cc1	0	1%	-14%	0%
Cc1cccc(C(P(=O)(c2ccccc2)c2ccccc2)P(=O)(c2ccccc2)c2ccccc2)n1	-1	0%	-1%	0%
CCOc1cc(CN2CCC(n3nccc3NC(=O)C3CC3)CC2)ccc1O	0	-1%	-13%	4%
CCC1OC2(C)OC(=N)C1(C#N)C(C#N)(C#N)C2c1ccccc1 (stereo unspecified)	-2	-6%	8.2µM*	?
Cc1ccnc(SC2CC(=O)N(c3ccc([N+](=O)[O-])cc3)C2=O)n1 (stereo unspecified)	-2	?	0%	1%
CCC(C(=O)Nc1ccccc1C(=O)N1CCCC1)N1C(=O)c2ccccc2C1=O (stereo unspecified)	-1	1%	-6%	0%
COc1ccc(-c2cc(C)no2)cc1S(=O)(=O)N1CCOc2ccccc21	-81*	-9%	1%	-1%
Cc1nc(SCC(=O)Nc2nccs2)c(C#N)c(C)c1C	2	-9%	26µM*	?
O=C(Cc1ccccc1Cl)Nc1ccc(S(=O)(=O)Nc2nccs2)cc1	-2	-1%	14%	-2%
C[C@@H]1CN([C@@H](C)CO)C(=O)c2cc(NC(=O)c3ccncc3)ccc2O[C@@H](C)CCCCO[C@@H]1CN(C)C(=O)Cc1ccccc1	-1	/	/	/
CCO/C=C1/C(=O)N(c2ccc(OC)cc2)C(=O)c2ccccc21	-3	0%	?	?
CC(=O)N1CCN(c2c(F)c(F)c(C(F)(F)F)c(F)c2F)CC1	-38*	0%	2%	1%
SMILES	CCT chaperon mod	MmCpn inh	Rango dissoc inh	Rango-impB inh
Cc1ccc(C(=O)O/N=C/c2ccc3c(c2)OCO3)cc1	-1	-1%	-6%	-4%
Cc1ccc(OCc2nnc(SCC(=O)c3ccccc3)n2-c2ccccc2)cc1	-56*	-1%	-6%	-2%
CC(C)(C)S(=O)N1Cc2cc(C(=O)N3CCOCC3)nc(-c3cccc(Br)c3)c2[C@@H]1CCO (stereo partly specified)	1	/	/	/
Cc1cc(C(=O)CSc2cccc[n+]2[O-])c(C)n1-c1ccccc1	-38*	-3%	-7%	-1%
C=CCNC(=S)NNc1nc(N2CCCC2)nc(N2CCCC2)n1	-54*	-1%	6%	0%
CC(c1ccco1)N(C(=O)c1cccc(S(=O)(=O)N(C)C)c1)c1ccccn1 (stereo unspecified)	-51*	2%	-4%	2%
O=C(CSc1ccc(Br)c2cccc(Cl)c12)Nc1ccc(S(=O)(=O)Nc2nccs2)cc1	-37*	?	-10%	3%
Cc1ccc(N2C(=O)CC(Sc3nccc(C)n3)C2=O)cc1 (stereo unspecified)	-53*	-4%	-6%	4%
COc1ccc([C@]23Cc4ccccc4C(O2)c2c(cc(C)n(Cc4ccccc4)c2=O)O3)cc1	/	-2%[15.4 µM]	/	/
O=C(Nc1ccc(S(=O)(=O)Nc2nccs2)cc1)c1cccc(N2C(=O)c3ccccc3C2=O)c1	0	-13%	-19%	?
Cc1ccc(OCc2nnc(SCC(=O)O)n2-c2ccccc2)cc1	0	/	14%	0%
N#Cc1nc(-c2ccc(OCc3ccccc3)cc2)oc1NCc1cccnc1	-36*	0%	1%	-4%
Cc1ccc(N(C(=O)c2csnn2)C(C(=O)NCc2ccccc2)c2ccccn2)cc1 (stereo unspecified)	0	-1%	-2%	0%
O=C(COc1ccccc1)NCC(c1ccco1)N1CCCCC1 (stereo unspecified)	0	0%	18%	?
Cc1ccn2c(Nc3ccccc3C)c(-c3ccccn3)nc2c1	-1	2%	-9%	-2%
Cc1nc(NC(=O)c2ccccc2)sc1C	0	1%	-7%	-2%
COc1ccc(/C=C/c2ccncc2)cc1	-52*	0%	4%	-1%
COc1ccc([N+](=O)[O-])cc1NC(=O)C1(c2ccc(OC)c(OC)c2)CCOCC1	-93*	2%	-1%	-1%
Cc1sc2nc(-c3cccs3)oc(=O)c2c1C	-1	2%	-12%	?
O=S(=O)(NC[C@@H]1CCC[C@H](CNS(=O)(=O)c2c(F)cccc2F)C1)c1ccc2c(c1)OCCO2	/	2%	/	/
COCc1cc(CNC(=O)C2CCC(=O)N(Cc3cccc(OC)c3)C2)[nH]n1 (stereo unspecified)	-48*	-1%	-6%	-2%
CCSc1nc(N2CCOCC2)c2c(c1C#N)CC(C)(C)N(C)C2	2	-4%	?	?
C[C@@H]1CCCCO[C@@H](CN(C)Cc2ccncc2)[C@@H](C)CN([C@H](C)CO)C(=O)c2cc(NC(=O)c3ccccc3)ccc2O1	-34*	/	/	/
Brc1ccc2nc(-c3ccncc3)c(NC3CCCC3)n2c1	-36*	-1%	-3%	1%
O=C(O/N=C/c1ccc2c(c1)OCO2)c1ccc([N+](=O)[O-])cc1	-31*	-15%	22%	2%
COc1ccc(-c2nc3ccc(N4CCCC4)cc3c(=O)[nH]2)cc1OC	-79*	-2%	-27%	?
O=C(O)COc1c(F)c(F)c(C(F)(F)F)c(F)c1F	-3	1%	13%	5%
CC1=C(C(=O)N(C(C)C)C(C)C)CC(CC(=O)NCCc2ccccn2)C(=O)N1Cc1ccc(F)cc1 (stereo unspecified)	0	/	/	/

Source: PubChem
